HP1b binding inh = HTS for Inhibitors of HP1-beta Chromodomain Interactions with Methylated Histone Tails. Chromobox protein homolog 1 (Homo sapiens), P83916. AlphaScreen HP1-beta / biotin-H3K9me3 peptide binding. Potency, µM (titrated, usually from 114 µM), inactives show at the top dose activity change, negative = inhibition, usual class: inhibitors. hit rate 0.56% among 390,000; further: nearly all actives have a fitted effect of over 70% in size
Target sequence (P83916 whole entry, looked up): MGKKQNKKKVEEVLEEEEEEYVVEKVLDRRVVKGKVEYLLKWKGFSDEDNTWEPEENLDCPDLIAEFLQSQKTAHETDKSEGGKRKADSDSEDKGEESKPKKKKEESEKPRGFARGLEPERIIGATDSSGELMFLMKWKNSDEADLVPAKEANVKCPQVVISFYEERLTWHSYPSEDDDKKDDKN
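Compound inhibition of the preformed complex between 50 nM HP1-beta and 50 nM biotinylated H3K9me3 peptide was read by AlphaScreen. Buffer was PBS pH 7.4 with 0.01% Tween-20. Incubations ran 30 min at room temperature, with 10 ug/mL donor/acceptor beads.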
G9a block = qHTS Assay for Inhibitors of Histone Lysine Methyltransferase G9a; Potency, µM (titrated, usually from 102 µM), for inactives: top-dose activity, negative = inhibition, hits mostly inhibitors; hit rate 8.8% among 350,000; G9a H3K9 monomethylation, AlphaScreen, 2 h; Histone-lysine N-methyltransferase EHMT2 (Homo sapiens), Q96KQ7; further: on the % scale 0 is the no-effect control and ±100 the full control effect; nearly all actives have a fitted effect of over 75% in size
Target sequence (Q96KQ7 913-1193 limits assumed): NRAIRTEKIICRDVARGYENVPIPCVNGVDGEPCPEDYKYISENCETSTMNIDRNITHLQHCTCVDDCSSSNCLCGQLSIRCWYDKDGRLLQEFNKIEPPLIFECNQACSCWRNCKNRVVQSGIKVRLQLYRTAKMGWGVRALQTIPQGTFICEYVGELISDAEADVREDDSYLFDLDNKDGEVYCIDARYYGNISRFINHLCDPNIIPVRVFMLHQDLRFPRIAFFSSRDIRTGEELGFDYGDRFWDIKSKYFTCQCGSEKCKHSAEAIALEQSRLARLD
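Chemiluminescent proximity detection of H3K9 monomethylation, read after 10 min bead incubation in the dark. Reaction: 20 nM G9a, 500 nM biotin-H3K9 peptide, 20 uM SAM cofactor, 2 h, room temperature, following 15 min enzyme-compound preincubation.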
JMJD2A Tudor = qHTS Assay for Inhibitors of JMJD2A-Tudor Domain; AlphaScreen JMJD2A-Tudor / H3K4me3 peptide binding; Potency, µM (doses to about 114 µM), inactives show at the top dose activity change, negative = inhibition, most hits filed as inhibitors; hit rate 4.4% among 390,000; AID 504339, 2011; further: on the % scale 0 is the no-effect control and ±100 the full control effect; nearly all actives have a fitted effect of over 50% in size
BAZ2B block = qHTS Assay for Inhibitors of BAZ2B | Bromodomain adjacent to zinc finger domain protein 2B (Homo sapiens), Q9UIF8 | AlphaScreen BAZ2B-H3K14Ac peptide displacement | Potency, µM (doses to about 114 µM), inactives show at the top dose activity change, negative = inhibition, usual class: inhibitors | hit rate 4.4% among 360,000; further: on the % scale 0 is the no-effect control and ±100 the full control effect; nearly all actives have a fitted effect of over 60% in size
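Inhibition is scored as reduced AlphaScreen emission. The BAZ2B/b-H3(5-23)K14Ac complex (50 nM each) in PBS pH 7.4, 0.01% Tween-20 meets compound (up to 110 uM) for 30 min at RT before bead addition.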
Sfp PPTase inh = qHTS Assay for Inhibitors of Bacillus subtilis Sfp phosphopantetheinyl transferase (PPTase); 4'-phosphopantetheinyl transferase ffp (Bacillus subtilis), Q9F4F7; Potency, µM, for the others: largest response in the series, negative = inhibition, usual class: inhibitors; hit rate 3.5% among 310,000; Biochemical Sfp PPTase activity, qHTS;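 further: the enzyme is Sfp with the accession as filed and its product quenches rhodamine fluorescence; 0% = enzyme reaction without inhibitor and -100% = no enzyme wells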
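Fluorescence-quenching assay with 15 nM Sfp, 5 uM rhodamine-CoA and 12.5 uM BHQ-2-labelled ybbR peptide in pH 7.6 Hepes/MgCl2 buffer. Enzyme was pre-incubated with compound for 15 min at room temperature. Rate was taken from the 30-min fluorescence change (525/598 nm).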
* = called active by the depositor; ? = inconclusive; . = not tested or not shown; ! = not confirmed by another sample; [ ] = another dose, or the depositor's remark. In the library only some 12% were active in any assay of this set; here they are far more common. The call rests on the fitted dose curve; in most records, active means well fitted curve in the direction sought with a large enough effect; inconclusive means small, poorly fitted or top-dose-only effect, or another doubt; inactive means no such curve, though single readings can be large; an effect the other way counts as inactive or inconclusive. Potency means the concentration at half of the fitted maximal effect.

SMILES	HP1b binding inh	G9a block	JMJD2A Tudor	BAZ2B block	Sfp PPTase inh
Cc1ccc(N2C(=O)c3oc4cc(C)c(C)cc4c(=O)c3C2c2cccc(O)c2)nc1 (stereo unspecified)	49%	-3%[59 µM]	1%	0%	.
Cc1ccc2occ(-c3cc(-c4ccc(F)cc4)nc4c3COc3ccc(F)cc3-4)c(=O)c2c1	38%	6%[59 µM]	-2%	-19%	.
Cc1ccc(N2C(SCC(=O)O)=NC(=Nc3cccc(C)c3)C23CCCC3)cc1	14µM*	-46%	10µM*	20µM*	?
CCC(=O)N1c2ccccc2CC1C(=O)NCc1ccccc1C (stereo unspecified)	40%	8%[59 µM]	-16%	-4%	.
O=C(Nc1cnc2ccccc2c1)c1cccnc1	56%	-13%	-8%	6%	16%
O=C(O)c1ccc2c3c(cccc13)C(=O)N(c1ccccc1)C2=O	?	20µM*	?	56µM*	5%
COc1ccccc1-n1ccnc1SCC(=O)NCc1ccco1	-31%	-38%	40µM*	-39%	16%
COc1ccc(NS(=O)(=O)c2ccc3[nH]c(=O)ccc3c2)cc1OC	8%	-40%[59 µM]	?	?	.
Cc1cccc(N2C(S)=C(C#N)C(=O)NC2c2cccs2)c1 (stereo unspecified)	26%	40µM*	-12%	10%	32µM*
O=C(c1ccco1)N1CCN(C2=NS(=O)(=O)c3ccccc32)CC1	28%	-1%[12.7 µM]	1%	-5%	22%
Cc1cccc(C(=O)c2c(N)sc3c2CCC(C)C3)c1 (stereo unspecified)	?	45µM*	?	1%	?
CN(C)S(=O)(=O)c1cc(NC(=O)CN2CCN(c3ccccc3)CC2)ccc1Cl	-12%	14%[59 µM]	-29%	-39%	21%
COc1ccc(Cc2n[nH]c(=S)n2N)cc1OC	?	3.2µM*	7.9µM*	?	20µM*
Cc1ccc(N2CC(C(=O)N3CCC(C(=O)Nc4nnc(C(C)C)s4)CC3)CC2=O)cc1 (stereo unspecified)	-14%	45µM*	-4%	12%	-14%
NC(=O)CSc1oc(-c2ccco2)nc1S(=O)(=O)c1ccc(Cl)cc1	11%	32µM*	-19%	-25%	-2%
CC(=O)Nc1ccccc1Sc1ccccc1	27%	-3%[59 µM]	2%	1%	4%
CCc1ccccc1Nc1nc2ccccc2c2nncn12	58%	25%[59 µM]	9%	9%	.
O=c1cc2nc(-c3ccccc3F)nc(SCc3ccc(Br)cc3)n2[nH]1	9%	-12%[59 µM]	?	50µM*	.
CCOc1c(C)cc(-c2ncccc2O)cc1C	25%	-11%[59 µM]	89µM*!	-1%	3%
Cc1cc(NC(=O)CCC(=O)N(Cc2ccco2)C2(C(=O)NC3CCCC3)CCCCC2)no1	-8%	-4%	89µM*	2%	-11%
CCN(CC)c1ccc(NC(=O)CCCCC(=O)Nc2ccc(N(CC)CC)cc2)cc1	8%	.	-31%	.	.
CCNc1ncc2nc(-c3cccs3)c(=O)n(CCC#N)c2n1	.	-14%[0.501 µM]	.	.	-5%
Cc1cc(C)n2ncc(C(=O)NC(C)C)c2n1	.	.	-16%	.	.
COc1ccc(NC(=S)Nc2ccc(S(=O)(=O)N3CCOCC3)cc2)c(OC)c1	-6%	-9%[59 µM]	-9%	-20%	-30%
CCN1CCN(c2ncc3c(n2)CCN(CC(C)C)C3)CC1	21%	?	-28%	?	.
SMILES	HP1b binding inh	G9a block	JMJD2A Tudor	BAZ2B block	Sfp PPTase inh
CCOc1ccc2nc(N(CCCN(C)C)C(=O)c3ccc4c(c3)CCCC4)sc2c1	-4%	45µM*	?	?	-24%
C=Cc1ccc(CN2C(=O)c3ccccc3Sc3ccc(C(=O)OCc4ccco4)cc32)cc1	12%[57 µM]	-25%[59 µM]	-17%	-24%	.
Cc1ccc(Cl)cc1N1CCN(C(=O)CCn2c(=O)c3cccn3c3cccnc32)CC1	24%	-7%[59 µM]	-27%	-18%	.
COc1ccc(NC(=O)CN(C)C(=O)c2cc(-c3ccco3)nc3ccccc23)cc1	45µM*	-3%[0.501 µM]	14µM*	32µM*	.
COc1cccc(-c2nc(N3CCNCC3)c3ccccc3n2)c1	.	.	.	.	0%
CC(C)(C)N(Cc1ccccc1)C(=O)c1cc2ccccc2o1	84%	64%	61%	19%	0%
CCNC(=O)Nc1nc2ccccc2s1	31%	-5%	-2%	-4%	-1%
O=C(CN1C(=O)c2ccccc2S1(=O)=O)Nc1ncc([N+](=O)[O-])s1	-23%	?	3.5µM*	?	.
COc1cccc(C2C=C(c3cccs3)Nc3ncnn32)c1OC (stereo unspecified)	25%	.	-28%	?	50µM*
COc1nnc(-c2ccc(N3CCCCC3)c(NC(=O)COc3ccccc3)c2)c2ccccc12	36%	.	3%[11.4 µM]	.	.
O=[N+]([O-])c1cc2c(cc1CN1CCN(c3ccccc3F)CC1)OCO2	9%	-19%[59 µM]	-31%	56µM*	-8%
C#CCOCCOCCOCCNc1nc(N2CCN(C(=O)C([C@@H](C)CC)n3cc(C(N)Cc4ccc(O)cc4)nn3)CC2)nc(N2CCN(C(=O)[C@H](CCC(=O)O)n3cc(C(N)CO)nn3)CC2)n1 (stereo partly specified)	22%	?	56µM*	50µM*	6%
CCN(c1ccccc1)S(=O)(=O)c1ccc(NC(=S)NC(=O)c2cccs2)cc1	-15%	5%[59 µM]	-27%	-12%	?
CN1CCc2c(sc3nc(SCC(=O)NCc4ccco4)n(-c4ccccc4)c(=O)c23)C1	40%	45µM*	-14%	?	0%
O=C1CN(C(=O)COC(=O)c2cccs2)c2ccccc2N1	30%	1%[2.33 µM]	-12%	2%	.
Cc1nc(N=Nc2ccc(C(=O)O)cc2)c(COP(=O)(O)O)c(C=O)c1O	.	40µM*	.	.	.
Cc1nc(C)c(C(=O)Nc2nc3c(C)cccc3s2)o1	?	14µM*	35µM*	35µM*	50µM*
CCC1c2ccc(C)n2CCN1C(=O)Nc1ccccc1C(=O)OC (stereo unspecified)	8%	50µM*	-32%	-28%	-5%
COc1ccnc(CSC(N)=Nc2cccc(C(F)(F)F)c2)c1	?	45µM*	20µM*	35µM*	?

Bioassay records as filed in PubChem BioAssay.
